About 5,000 (1.4%) of roughly 360,000 compounds were called active. This is one part of a sample in which actives are shown more often than they occur. Values without a mark were called inactive.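 Rule for the calls: active = inhibition of 50% or more, scaled per plate between neutral and stimulator controls; inactive = the rest.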

This assay is described as follows: mitochondrial permeability transition pore inhibitors, primary screen, biochemical, isolated mouse mitochondria, absorbance (AID 602449).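 Note: 0% = DMSO wells given calcium and 100% = 1 mM EGTA wells.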 The note with it: Ca2+ swelling absorbance, 30 min, at 10 µM, active compounds read high.
For `Cc1cccc(NS(=O)(=O)c2cccc(C(=O)NNC(=O)c3ccccc3O)c2)c1`, the inhibition (usually the drop in the measured response relative to a control, in per cent) was 6.9%.
The figure for `CCn1cc(CN2CCC(C(=O)Nc3cccc(-c4cccc(Cl)c4)c3)CC2)c(C)n1` is 0.6%.
The figure for `CCCCN1C(=O)C(=O)N(CC(=O)Nc2cccc(C(C)=O)c2)C1=O` is 0.4%; for `CC(=O)NS(=O)(=O)c1ccc2c(c1)Cc1cc(S(=O)(=O)NC(C)=O)ccc1-2` it is 0.4%; for `CSc1sc(C(=O)NNC(=O)c2ccc(Cl)cc2)c2c1C=CCC2` it is 3%.
The figure for `Cn1nccc1C(=O)NC1CCCc2c1cnn2-c1ccc(F)cc1F` (stereo unspecified) is 89.9% (active); for `CCCCCc1c(Cc2ccccc2)ncn1CCc1ccccc1OC` it is 85.6% (active); for `O=c1cc(O)c(-c2cccc(C(F)(F)F)c2)c(Cl)[nH]1` it is 3.7%.
As for `Cc1ccc(NC(=O)c2cccc(S(=O)(=O)N3CCCc4ccccc43)c2)nc1`, the inhibition is -1.2%.
The figure for `COc1cc(Br)c(-c2sc(Nc3ccccc3)n[n+]2-c2ccccc2)cc1OC` is 1.6%.
On to `CN1CCN(c2ccc([N+](=O)[O-])c(Sc3nc4ccccc4[nH]3)c2)CC1`, for which the inhibition was -0.9%.
The same measure for `O=C(Nc1cccc(S(=O)(=O)Nc2ccc(Cl)cc2)c1)c1ccc2c(c1)OCCO2`: 77.8% (active); for `O=C(CN(C(=O)CCC(=O)Nc1nccs1)c1ccc(F)cc1)NCc1ccc2c(c1)OCO2`: -0.8%; for `CCOC(=O)c1sc(NC(=O)CSc2nc(C)cc(C(F)(F)F)n2)c(C#N)c1C`: 13.1%.
Regarding `CC(Nc1ccc([N+](=O)[O-])cc1[N+](=O)[O-])c1ccccc1` (stereo unspecified), the inhibition is 1%.
The same measure for `O=C(COC(=O)c1cnccn1)Nc1ccc(Cl)cc1C(F)(F)F`: -0.1%; for `COc1cccc(C(=O)CC(=O)C(=O)Nc2ccc([N+](=O)[O-])cc2C)c1`: -17.7%.
The figure for `Cc1ccc(S(=O)(=O)N(Cc2ccccc2)c2ccccn2)cc1[N+](=O)[O-]` is 0.2%.
The figure for `COc1cc(NC(=S)NCc2ccc(S(N)(=O)=O)cc2)cc(OC)c1` is -1%.
For `CCCc1cc(=O)[nH]c(SCC(=O)Nc2sc3c(c2C#N)CCCC3)n1`, the inhibition was 4%.
The figure for `C[C@H]1CN([C@@H](C)CO)C(=O)CCCn2cc(nn2)CO[C@@H]1CN(C)S(=O)(=O)c1ccccc1C#N` is -0.4%; for `COc1cccc(CNc2nc(NCc3cccs3)nc3ccsc23)c1` it is 77.8% (active).
The figure for `CCCS(=O)(=O)N1CCCC(C(=O)NCCN2CCCCC2C)C1` (stereo unspecified) is -1.3%.
The same measure for `C[C@H](NC(=O)NCCc1ccccc1)C(=O)O`: -2.9%; for `CCOC(=O)N1CCC(NC(=O)C(NS(=O)(=O)c2ccc3c(c2)CCN3C(=O)CC)C(C)C)CC1` (stereo unspecified): -0.2%.
With `Cc1ccccc1CNC(=O)CCC(=O)N1Cc2ccccc2Oc2ncccc21`, the inhibition is -0.6%.
The same measure for `CCOC(=O)C1CSC(CC(=O)Nc2ccc(OCC)cc2)C(=O)N1` (stereo unspecified): 3.6%.
The figure for `COc1cccc(NC(=O)Nc2nnc(N3CCCCC3C)s2)c1` (stereo unspecified) is 0.5%.
The figure for `Cc1cc(C(=O)CSc2nc(N)cc(=O)[nH]2)c(C)n1Cc1ccco1` is 64.3% (active).
As for `Cc1cc(Cl)c(S(=O)(=O)NCCC(=O)O)cc1OCC(N)=O`, the inhibition was -1.7%.
The figure for `COc1ccc(C)cc1Nc1n[n+](-c2ccccc2)c(-c2cccc(Cl)c2Cl)s1` is 1.4%; for `Cc1c(NC(=S)NC(=O)CCc2ccccc2)c(=O)n(-c2ccccc2)n1C` it is 0.3%.
The same measure for `Cc1cccnc1NC(=O)Cn1c(=O)oc2ccccc21`: -0.1%; for `CC(C)c1nc2oc3c(N4CCN(C)CC4)ncnc3c2c2c1CCC2`: -0.5%; for `Cc1nc2c(OCc3ccc(Cl)cc3Cl)cccn2c1N(C)CC1CC1`: 82.3% (active).
The figure for `CCCc1ccc(-c2c(C)sc(NC(=O)c3ccnn3C)c2C#N)cc1` is 99.7% (active); for `N#Cc1c(-c2ccccc2)nc(SCc2cccc(C(F)(F)F)c2)[nH]c1=O` it is 49.1%; for `CCCCn1c(N)c(N(CC(C)C)C(=O)c2ccc(Br)o2)c(=O)[nH]c1=O` it is -1.5%.
In the case of `CCOC(=O)c1sc(=NC(=O)/C=C/c2cccs2)n(C)c1C`, the inhibition was 1.4%.
The figure for `COc1cccc(C(C(=O)NC2CCCC2)N(C(=O)c2ccco2)c2cccc(C(C)=O)c2)c1OC` (stereo unspecified) is -2.4%.
The figure for `CCC(C)(C)NC(=O)CN(C(=O)CCC(=O)Nc1nccs1)c1ccc2c(c1)OCO2` is 0.4%.
Consider `COC(=O)C1(C)NC(c2ccccc2OC)C2C(=O)N(c3ccccc3)C(=O)C21` (stereo unspecified), for which the inhibition is 1.1%.
The figure for `CC(C)(C)c1ccc(SCCc2ccncc2)cc1` is 105% (active).
The figure for `COc1ccc(N2CC(C(=O)NCCN3C(=O)S/C(=C\c4cccnc4)C3=O)CC2=O)c(OC)c1` (stereo unspecified) is -0.2%; for `CC1=C(C(=O)NC2CC(C)(C)Cc3c2cnn3-c2ccc(C)cc2)OCCO1` (stereo unspecified) it is -0.2%; for `COCCn1c(CN(Cc2ccccc2)Cc2ccccc2)nc2c1c(=O)n(C)c(=O)n2C` it is 0.9%.
The same measure for `Cc1cc(C)cc(OCC(=O)Nc2nc3ccc([N+](=O)[O-])cc3s2)c1`: 50.4% (active); for `Cc1ccccc1N1CC(C(=O)Nc2ccc(S(=O)(=O)N3CCCC3)cc2)CC1=O` (stereo unspecified): -2.9%.
As for `COCCCNC(=O)CN1C(=O)CSc2ccc(S(=O)(=O)N3CCOCC3)cc21`, the inhibition is 2.1%.
The same measure for `Cc1ccc(CNC(=O)CCC(=O)N2CC(C)Sc3ccccc32)cc1` (stereo unspecified): -1.8%; for `Cc1cccc(NC(=S)Nc2ccc(Cl)c(Cl)c2)c1`: 101% (active); for `Nc1nc(CSc2nnnn2-c2ccccc2)nc(Nc2ccccc2)n1`: 0%.
The figure for `COc1ccccc1CNC(=O)CCn1c(=O)sc2ccccc21` is 0.2%; for `CCCCNc1c(-c2cccc(Sc3ccc(OC)cc3)c2)nc2ccccn12` it is 6.5%; for `COc1ccc(S(=O)(=O)N2CCOCC2)cc1NC(=O)Cc1c(F)cccc1Cl` it is -0.8%.
The figure for `Cc1ccccc1OCCOc1ccc([N+](=O)[O-])cc1/C=N/n1cnnc1` is 3.3%; for `COc1ccc(NC(C)=O)cc1NC(=O)CN1CCN(C2c3ccccc3-c3ccccc32)CC1` it is -1.5%.
`Cc1ccc(NC(=O)OCCNC(=O)c2ccncc2)cc1`: the inhibition is -2.2%.
The same measure for `Cc1ccc(OS(=O)Nc2cccc3nccnc23)cc1` (stereo unspecified): -0.1%; for `Brc1ccccc1/C=N/Nc1nc2ccccc2o1`: 1.1%; for `Cc1ccc2c(c1)C1CN(C)CCC1N2S(=O)(=O)c1cccc(F)c1` (stereo unspecified): 0.2%.
The same measure for `CC/C(O)=C1\C(=O)CC(C)(C)CC1=NCCc1nc2ccccc2[nH]1`: -1.5%; for `Cc1ccccc1C(=O)NC(=S)Nc1ccc(N2CCN(C(=O)c3ccccc3)CC2)cc1`: 57.1% (active); for `O=C(CSc1nnc(-c2cccs2)n1Cc1ccco1)c1ccc2c(c1)OCO2`: -1.2%.
The same measure for `Cc1ccc2nnn(Cc3cccc(C(C)(C)C)c3O)c2c1`: 93.7% (active); for `C=C(C)Cn1c(N2CCN(CC)CC2)nc2c1c(=O)[nH]c(=O)n2C`: -0.4%; for `O=S(=O)(Nc1ccc(Oc2ncccn2)c(Cl)c1)c1ccc(F)cc1`: -1.6%.
Regarding `CCOC(=O)c1ccc(N/C(=N/S(=O)(=O)c2ccccc2)c2ccccc2)cc1`, the inhibition is 1.7%.
The figure for `O=C(c1ccncc1)N1CCN(S(=O)(=O)c2cc(C(F)(F)F)cc(C(F)(F)F)c2)CC1` is 106% (active).
The same measure for `Cc1cccc(C(=O)OC(C)CN2CCN(C)CC2)c1` (stereo unspecified): -1.6%.
The figure for `Cc1ccc(C(CNC(=O)Nc2ccccc2)N2CCN(C)CC2)cc1` (stereo unspecified) is 2%.
Take `Cc1ccc(NC(=O)COc2ccc(-n3ccnc3)cc2)cc1Cl`: the inhibition is 83.4% (active).
The same measure for `O=C(Nc1ccc(Cl)cc1)c1csc([C@H]2C[C@H](O)[C@@H](CO)O2)n1`: -0.6%.
The figure for `Cc1ccc(NC(=O)Nc2ccc3oc(C)nc3c2)cc1` is -2.9%; for `N#Cc1nc(N)nc(N(c2ccccc2)c2ccccc2)n1` it is 0%.
The figure for `CCCCn1c(N)c(N(CCC(C)C)C(=O)c2ccc([N+](=O)[O-])o2)c(=O)[nH]c1=O` is -0.3%; for `CCN1CCC2(CC1)N=C(c1ccc(F)cc1)C(=S)N2C(=O)c1ccc(C)cc1` it is -2.8%.
For `Cc1ccc(F)cc1NC(=O)Cc1nn(C)c(=O)c2ccccc12`, the inhibition was 69.1% (active).
Take `O=C(NC1(C(F)(F)F)NC(=O)N(Cc2cccnc2)C1=O)c1ccccc1Cl` (stereo unspecified): the inhibition was 1%.
With `CC(C)(CCl)C(=O)Nc1ccc(Sc2ccc(F)cc2)cc1`, the inhibition is 73.1% (active).
The same measure for `C/C(CC(=O)Nc1cccc(C(F)(F)F)c1)=N\NC(=O)C(=O)NCC(C)C`: -0.9%.
The same measure for `Cc1ccc2cc(CN(c3ccc(C)c(C)c3)S(C)(=O)=O)c(=O)[nH]c2c1`: -0.6%; for `CCCC1=Nc2cc(C(=O)NCCN3CCCC3)ccc2Sc2ccccc21`: -1.2%.
The figure for `COc1cc2c(C(=O)N3CCN(C)CC3)c(CSc3ccccc3)n(C)c2cc1Br` is -3.4%.
As to `CCCC(C)C(=O)OCC(=O)Nc1c(Br)cc(C)cc1Br` (stereo unspecified), the inhibition is -0.2%.
The figure for `Cc1cc(Br)ccc1NC(=O)c1cnc(N2CCN(c3ccccn3)CC2)c2ccccc12` is 0.4%.
The figure for `O=C(NCCCN1CCOCC1)c1cc(-c2cccc(O)c2)on1` is -0.1%; for `C[C@H](NS(=O)(=O)c1ccc(Cl)cc1)C(=O)OCC(=O)N1CCOCC1` it is 1.4%.
`CC(NCC(=O)Nc1cc(Cl)cc(Cl)c1)c1ccccc1` (stereo unspecified): the inhibition is 3.1%.
The figure for `Cc1ccc(NS(=O)(=O)c2ccc(F)cc2)nc1` is -0.6%; for `O=C(Nc1ccc(Cl)c(Cl)c1)N1CC=C(c2ccccc2)CC1` it is 12.4%.
The same measure for `C=CCSc1nsc(NC(=O)Nc2cccc(C(C)=O)c2)n1`: 97.4% (active).
The figure for `COc1ccccc1C(=O)NC(=S)Nc1ccc(N2CCOCC2)cc1` is -1.6%; for `NS(=O)(=O)c1ccc(NC(=S)Nc2ccc(Br)c(Cl)c2)cc1` it is 102% (active).
For `Cc1ccc(C(=O)Nc2c(-c3ccccc3)[nH][nH]c2=O)cc1`, the inhibition is -0.8%.
The same measure for `Cc1nc2c(OCc3cccc(Cl)c3)cccn2c1N(C)CC1CC1`: 88.2% (active).

These data come from PubChem BioAssay AID602449 (Sanford-Burnham Center for Chemical Genomics, 2012).
